# Laboratory results reported in PMC7862700, “An all-to-all approach to the identification of sequence-specific readers for epigenetic DNA modifications on cytosine”.
# Columns and labels:
# Experiment in all cases: DAPPL (digital affinity profiling via proximity ligation, sequencing); 10 mM Tris-HCl pH 7.5, 50 mM NaCl, 1 mM DTT, 4% glycerol, room temperature, 30 min; GST-TFs on glutathione beads, 16-mer random dsDNA library, 0.1% formaldehyde crosslink after washing; high values mean tight binding
# FLI1 = target: T1, FLI1 (Homo sapiens, UniProt Q01543 1-452); conditions: protein: recombinant; tags: N-terminal GST; dsDNA, one strand shown
# T1 sequence: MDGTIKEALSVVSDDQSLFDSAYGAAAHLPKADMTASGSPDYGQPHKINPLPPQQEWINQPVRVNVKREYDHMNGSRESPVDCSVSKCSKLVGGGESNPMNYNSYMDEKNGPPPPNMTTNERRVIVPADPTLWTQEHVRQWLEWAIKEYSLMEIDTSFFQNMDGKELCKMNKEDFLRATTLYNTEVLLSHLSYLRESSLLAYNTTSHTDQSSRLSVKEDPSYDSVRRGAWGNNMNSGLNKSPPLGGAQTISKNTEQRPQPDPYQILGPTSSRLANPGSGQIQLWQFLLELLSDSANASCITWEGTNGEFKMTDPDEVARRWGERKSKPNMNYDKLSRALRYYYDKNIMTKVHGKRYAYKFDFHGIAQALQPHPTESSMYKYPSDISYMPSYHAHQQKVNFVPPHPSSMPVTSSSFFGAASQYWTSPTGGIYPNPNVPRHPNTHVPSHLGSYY
# Procedure, shortened: (§1)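 In yeast, human transcription factors were expressed with a GST fusion, then pulled down on glutathione beads and given DNA barcodes. Pooled with a tag-only sample, they were exposed to 200 nmole of a 16-mer random double-stranded DNA library (Tris/NaCl/DTT/glycerol buffer, room temperature, 30 min), washed, crosslinked with 0.1% formaldehyde, proximity-ligated using BsaI/T4 ligase for 1 h at 37 °C, PCR-amplified and read on an Illumina NextSeq500. Each hexamer's frequency of reads for a factor, divided by the matching frequency for the tag-only sample, gives the binding signal.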
# ELK1 = target: T2, ELK1 (Homo sapiens, UniProt P19419 1-428); conditions: protein: recombinant; tags: N-terminal GST; dsDNA, one strand shown
# T2 sequence: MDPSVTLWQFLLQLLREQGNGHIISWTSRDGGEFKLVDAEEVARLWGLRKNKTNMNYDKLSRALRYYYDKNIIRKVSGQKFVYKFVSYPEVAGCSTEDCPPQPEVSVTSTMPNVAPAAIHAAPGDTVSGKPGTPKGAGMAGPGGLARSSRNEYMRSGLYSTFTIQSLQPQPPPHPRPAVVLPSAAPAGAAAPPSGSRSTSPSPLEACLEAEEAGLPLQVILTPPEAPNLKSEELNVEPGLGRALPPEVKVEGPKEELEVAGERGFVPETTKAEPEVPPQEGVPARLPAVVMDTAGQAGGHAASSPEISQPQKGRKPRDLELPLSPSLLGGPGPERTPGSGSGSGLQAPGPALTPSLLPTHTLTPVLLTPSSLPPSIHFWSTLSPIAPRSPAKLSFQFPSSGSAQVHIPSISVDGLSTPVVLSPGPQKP
# Procedure, shortened: as §1
# GABPA = target: T3, GABPA (Homo sapiens, UniProt Q06546 1-454); conditions: protein: recombinant; tags: N-terminal GST; dsDNA, one strand shown
# T3 sequence: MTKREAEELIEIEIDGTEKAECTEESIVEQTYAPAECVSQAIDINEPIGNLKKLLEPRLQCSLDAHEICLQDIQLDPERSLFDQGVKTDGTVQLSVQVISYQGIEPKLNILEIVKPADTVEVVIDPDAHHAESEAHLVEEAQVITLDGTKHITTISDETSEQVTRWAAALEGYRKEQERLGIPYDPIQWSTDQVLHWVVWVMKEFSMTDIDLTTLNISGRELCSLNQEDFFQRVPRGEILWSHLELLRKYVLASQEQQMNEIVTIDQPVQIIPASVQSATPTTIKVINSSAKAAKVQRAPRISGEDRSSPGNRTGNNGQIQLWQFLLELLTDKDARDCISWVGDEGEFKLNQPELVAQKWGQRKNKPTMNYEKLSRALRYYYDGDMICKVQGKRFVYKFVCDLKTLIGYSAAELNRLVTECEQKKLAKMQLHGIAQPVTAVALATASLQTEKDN
# Procedure, shortened: as §1
# ERG = target: T4, ERG (Homo sapiens, UniProt P11308 1-479); conditions: protein: recombinant; tags: N-terminal GST; dsDNA, one strand shown
# T4 sequence: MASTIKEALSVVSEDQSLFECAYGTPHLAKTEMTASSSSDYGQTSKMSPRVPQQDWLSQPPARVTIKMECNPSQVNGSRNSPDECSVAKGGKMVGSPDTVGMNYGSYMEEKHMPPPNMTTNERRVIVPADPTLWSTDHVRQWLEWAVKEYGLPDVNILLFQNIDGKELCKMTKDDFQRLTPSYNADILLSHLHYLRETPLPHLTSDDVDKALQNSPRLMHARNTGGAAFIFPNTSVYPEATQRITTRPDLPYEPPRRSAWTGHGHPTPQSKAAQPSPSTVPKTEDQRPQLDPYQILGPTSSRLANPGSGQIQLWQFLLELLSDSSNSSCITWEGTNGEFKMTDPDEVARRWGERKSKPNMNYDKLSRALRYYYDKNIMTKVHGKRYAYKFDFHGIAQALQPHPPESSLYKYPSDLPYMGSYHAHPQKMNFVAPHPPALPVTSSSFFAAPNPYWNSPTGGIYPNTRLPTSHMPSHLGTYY
# Procedure, shortened: as §1
# ELF1 = ELF1 (Homo sapiens, UniProt P32519 1-619); conditions: protein: recombinant; tags: N-terminal GST; dsDNA, one strand shown
# Chain of ELF1 (P32519 whole entry): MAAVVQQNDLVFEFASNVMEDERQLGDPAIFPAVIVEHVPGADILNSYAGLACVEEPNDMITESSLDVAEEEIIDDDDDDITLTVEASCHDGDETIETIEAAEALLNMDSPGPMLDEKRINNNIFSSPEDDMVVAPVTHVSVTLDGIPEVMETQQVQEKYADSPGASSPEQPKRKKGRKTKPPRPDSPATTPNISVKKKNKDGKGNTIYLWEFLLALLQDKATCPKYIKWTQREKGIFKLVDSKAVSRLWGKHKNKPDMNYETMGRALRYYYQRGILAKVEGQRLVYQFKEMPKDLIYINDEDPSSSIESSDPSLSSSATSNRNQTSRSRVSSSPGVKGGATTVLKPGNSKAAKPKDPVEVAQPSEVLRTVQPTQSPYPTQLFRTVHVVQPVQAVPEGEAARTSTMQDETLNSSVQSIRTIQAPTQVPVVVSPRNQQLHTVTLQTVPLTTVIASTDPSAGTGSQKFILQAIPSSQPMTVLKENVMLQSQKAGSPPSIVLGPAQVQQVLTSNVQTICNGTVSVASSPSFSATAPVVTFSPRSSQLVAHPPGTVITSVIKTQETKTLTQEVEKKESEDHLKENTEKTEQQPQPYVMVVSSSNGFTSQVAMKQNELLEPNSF
# Procedure, shortened: as §1
# EHF = target: T5, EHF (Homo sapiens, UniProt Q9NZC4 1-300); conditions: protein: recombinant; tags: N-terminal GST; dsDNA, one strand shown
# T5 sequence: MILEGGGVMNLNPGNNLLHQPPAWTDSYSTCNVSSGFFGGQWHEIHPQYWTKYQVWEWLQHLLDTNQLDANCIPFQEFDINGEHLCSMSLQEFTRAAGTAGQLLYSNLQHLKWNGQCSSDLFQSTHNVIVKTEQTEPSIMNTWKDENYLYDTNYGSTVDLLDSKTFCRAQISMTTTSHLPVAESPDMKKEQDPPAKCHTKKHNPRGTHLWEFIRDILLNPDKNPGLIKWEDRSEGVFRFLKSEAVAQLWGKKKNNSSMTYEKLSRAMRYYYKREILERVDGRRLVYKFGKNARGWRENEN
# Procedure, shortened: as §1
# SPI1 = SPI1 (Homo sapiens, UniProt P17947 1-270); conditions: protein: recombinant; tags: N-terminal GST; dsDNA, one strand shown
# Procedure, shortened: as §1
# SPIB = SPIB (Homo sapiens, UniProt Q01892 1-262); conditions: protein: recombinant; tags: N-terminal GST; dsDNA, one strand shown
# Chain of SPIB (Q01892 whole entry): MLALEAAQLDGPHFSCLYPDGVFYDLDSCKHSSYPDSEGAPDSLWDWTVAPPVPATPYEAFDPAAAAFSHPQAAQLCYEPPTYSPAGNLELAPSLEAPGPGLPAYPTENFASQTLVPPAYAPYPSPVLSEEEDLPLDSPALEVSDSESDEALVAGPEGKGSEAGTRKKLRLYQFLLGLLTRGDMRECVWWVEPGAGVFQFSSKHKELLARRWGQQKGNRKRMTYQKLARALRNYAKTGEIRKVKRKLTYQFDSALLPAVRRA
# Procedure, shortened: as §1
# ELK3 = target: T6, ELK3 (Homo sapiens, UniProt P41970 1-407); conditions: protein: recombinant; tags: N-terminal GST; dsDNA, one strand shown
# T6 sequence: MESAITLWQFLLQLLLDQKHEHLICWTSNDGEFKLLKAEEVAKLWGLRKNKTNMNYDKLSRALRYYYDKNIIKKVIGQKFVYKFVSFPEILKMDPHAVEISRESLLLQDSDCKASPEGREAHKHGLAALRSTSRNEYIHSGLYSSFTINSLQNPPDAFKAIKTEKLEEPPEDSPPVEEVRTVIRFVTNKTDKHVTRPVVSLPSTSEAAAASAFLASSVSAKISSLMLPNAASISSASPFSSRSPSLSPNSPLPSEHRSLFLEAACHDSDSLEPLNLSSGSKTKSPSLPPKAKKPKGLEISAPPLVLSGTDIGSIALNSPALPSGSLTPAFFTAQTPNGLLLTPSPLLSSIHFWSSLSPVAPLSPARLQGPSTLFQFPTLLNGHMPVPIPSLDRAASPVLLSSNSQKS
# Procedure, shortened: as §1
# FEV = target: T7, FEV (Homo sapiens, UniProt Q99581 1-238); conditions: protein: recombinant; tags: N-terminal GST; dsDNA, one strand shown
# T7 sequence: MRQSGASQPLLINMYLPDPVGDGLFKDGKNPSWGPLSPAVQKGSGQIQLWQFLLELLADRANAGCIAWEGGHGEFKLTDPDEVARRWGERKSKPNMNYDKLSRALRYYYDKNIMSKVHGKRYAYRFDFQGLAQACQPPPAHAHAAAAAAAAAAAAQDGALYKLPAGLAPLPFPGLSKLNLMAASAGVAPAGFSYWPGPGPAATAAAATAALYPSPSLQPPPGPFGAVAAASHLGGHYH
# Procedure, shortened: as §1
# ETV5 = ETV5 (Homo sapiens, UniProt P41161 1-510); conditions: protein: recombinant; tags: N-terminal GST; dsDNA, one strand shown
# Chain of ETV5 (P41161 whole entry): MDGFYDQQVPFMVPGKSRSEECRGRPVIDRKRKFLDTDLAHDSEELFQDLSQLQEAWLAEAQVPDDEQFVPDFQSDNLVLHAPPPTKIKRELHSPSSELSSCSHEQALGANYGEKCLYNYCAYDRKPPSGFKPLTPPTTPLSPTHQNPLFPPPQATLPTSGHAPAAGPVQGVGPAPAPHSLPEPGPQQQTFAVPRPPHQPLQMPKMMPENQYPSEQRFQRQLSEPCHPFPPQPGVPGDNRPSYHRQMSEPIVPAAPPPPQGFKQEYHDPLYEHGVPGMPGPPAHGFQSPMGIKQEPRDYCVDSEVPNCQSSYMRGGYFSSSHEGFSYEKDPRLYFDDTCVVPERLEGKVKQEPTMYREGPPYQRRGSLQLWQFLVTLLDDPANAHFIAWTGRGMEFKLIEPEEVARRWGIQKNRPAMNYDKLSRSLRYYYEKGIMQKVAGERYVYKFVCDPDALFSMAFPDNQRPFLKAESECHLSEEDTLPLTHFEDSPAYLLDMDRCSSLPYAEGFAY
# Procedure, shortened: as §1
# HSF1 = HSF1 (Homo sapiens, UniProt Q00613 1-529); conditions: protein: recombinant; tags: N-terminal GST; chain copies: 3; dsDNA, one strand shown
# Chain of HSF1 (Q00613 whole entry): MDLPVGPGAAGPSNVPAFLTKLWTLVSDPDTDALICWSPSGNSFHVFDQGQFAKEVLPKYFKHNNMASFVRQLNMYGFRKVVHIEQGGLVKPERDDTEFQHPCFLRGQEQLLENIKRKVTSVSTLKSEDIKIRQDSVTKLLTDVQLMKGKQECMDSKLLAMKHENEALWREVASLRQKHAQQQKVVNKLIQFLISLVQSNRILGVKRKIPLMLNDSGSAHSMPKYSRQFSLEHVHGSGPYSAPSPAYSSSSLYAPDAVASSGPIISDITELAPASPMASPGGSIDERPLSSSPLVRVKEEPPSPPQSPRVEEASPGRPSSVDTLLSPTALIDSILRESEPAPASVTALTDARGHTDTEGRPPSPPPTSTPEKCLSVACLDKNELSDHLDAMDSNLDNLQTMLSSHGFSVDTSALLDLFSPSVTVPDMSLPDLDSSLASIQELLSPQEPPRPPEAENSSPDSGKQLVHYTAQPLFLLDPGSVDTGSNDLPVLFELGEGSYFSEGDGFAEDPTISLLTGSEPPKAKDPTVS
# Procedure, shortened: as §1
# SPIC = target: T8, SPIC (Homo sapiens, UniProt Q8N5J4 1-248); conditions: protein: recombinant; tags: N-terminal GST; dsDNA, one strand shown
# T8 sequence: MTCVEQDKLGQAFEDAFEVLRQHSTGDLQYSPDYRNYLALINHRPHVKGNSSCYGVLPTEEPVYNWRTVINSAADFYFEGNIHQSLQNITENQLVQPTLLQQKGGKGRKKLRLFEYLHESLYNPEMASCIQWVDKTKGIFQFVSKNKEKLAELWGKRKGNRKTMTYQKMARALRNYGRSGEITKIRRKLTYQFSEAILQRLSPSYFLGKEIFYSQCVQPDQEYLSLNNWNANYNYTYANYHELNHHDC
# Procedure, shortened: as §1
# ELF4 = ELF4 (Homo sapiens, UniProt Q99607 1-663); conditions: protein: recombinant; tags: N-terminal GST; dsDNA, one strand shown
# Chain of ELF4 (Q99607 whole entry): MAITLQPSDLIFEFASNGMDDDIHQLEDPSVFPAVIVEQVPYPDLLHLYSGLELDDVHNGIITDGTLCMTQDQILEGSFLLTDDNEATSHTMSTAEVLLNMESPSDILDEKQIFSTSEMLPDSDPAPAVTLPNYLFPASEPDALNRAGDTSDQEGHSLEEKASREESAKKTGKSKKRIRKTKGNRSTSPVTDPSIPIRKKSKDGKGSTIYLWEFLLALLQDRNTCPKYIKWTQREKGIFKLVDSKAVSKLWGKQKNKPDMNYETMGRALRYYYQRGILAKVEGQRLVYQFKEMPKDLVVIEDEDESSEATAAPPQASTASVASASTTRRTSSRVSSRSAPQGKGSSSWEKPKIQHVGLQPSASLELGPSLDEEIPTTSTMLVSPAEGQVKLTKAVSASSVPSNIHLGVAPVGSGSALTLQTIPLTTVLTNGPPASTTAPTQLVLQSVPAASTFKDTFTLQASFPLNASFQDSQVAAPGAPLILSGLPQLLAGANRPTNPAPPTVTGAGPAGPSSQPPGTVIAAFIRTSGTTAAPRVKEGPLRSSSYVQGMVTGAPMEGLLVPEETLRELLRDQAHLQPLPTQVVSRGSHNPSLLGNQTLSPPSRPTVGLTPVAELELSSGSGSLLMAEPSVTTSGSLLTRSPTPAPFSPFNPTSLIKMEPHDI
# Procedure, shortened: as §1
# ELK4 = target: T9, ELK4 (Homo sapiens, UniProt P28324-2 1-405); conditions: protein: recombinant; tags: N-terminal GST; dsDNA, one strand shown
# T9 sequence: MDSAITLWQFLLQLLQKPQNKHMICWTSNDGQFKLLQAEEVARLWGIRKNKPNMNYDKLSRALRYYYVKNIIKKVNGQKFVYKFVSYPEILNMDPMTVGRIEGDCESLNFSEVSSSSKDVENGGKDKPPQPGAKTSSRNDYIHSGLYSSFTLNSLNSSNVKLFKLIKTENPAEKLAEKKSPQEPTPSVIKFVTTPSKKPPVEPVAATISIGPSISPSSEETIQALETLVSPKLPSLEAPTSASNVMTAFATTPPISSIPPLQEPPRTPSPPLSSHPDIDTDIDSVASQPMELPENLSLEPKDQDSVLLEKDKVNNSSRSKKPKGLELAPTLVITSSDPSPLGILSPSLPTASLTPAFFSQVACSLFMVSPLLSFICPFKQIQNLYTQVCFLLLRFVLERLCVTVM
# Procedure, shortened: as §1
# ETV2 = target: T10, ETV2 (Homo sapiens, UniProt O00321 1-342); conditions: protein: recombinant; tags: N-terminal GST; dsDNA, one strand shown
# T10 sequence: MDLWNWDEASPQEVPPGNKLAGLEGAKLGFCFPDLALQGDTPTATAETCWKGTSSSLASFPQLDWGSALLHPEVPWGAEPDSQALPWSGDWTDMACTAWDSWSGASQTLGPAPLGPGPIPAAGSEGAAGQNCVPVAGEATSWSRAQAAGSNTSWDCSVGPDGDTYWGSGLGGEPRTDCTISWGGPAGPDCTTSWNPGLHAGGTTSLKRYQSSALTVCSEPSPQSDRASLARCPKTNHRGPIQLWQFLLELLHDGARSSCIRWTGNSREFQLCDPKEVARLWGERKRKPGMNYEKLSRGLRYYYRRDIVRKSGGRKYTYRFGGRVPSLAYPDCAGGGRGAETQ
# Procedure, shortened: as §1
# ELF3 = target: T11, ELF3 (Homo sapiens, UniProt P78545 1-371); conditions: protein: recombinant; tags: N-terminal GST; dsDNA, one strand shown
# T11 sequence: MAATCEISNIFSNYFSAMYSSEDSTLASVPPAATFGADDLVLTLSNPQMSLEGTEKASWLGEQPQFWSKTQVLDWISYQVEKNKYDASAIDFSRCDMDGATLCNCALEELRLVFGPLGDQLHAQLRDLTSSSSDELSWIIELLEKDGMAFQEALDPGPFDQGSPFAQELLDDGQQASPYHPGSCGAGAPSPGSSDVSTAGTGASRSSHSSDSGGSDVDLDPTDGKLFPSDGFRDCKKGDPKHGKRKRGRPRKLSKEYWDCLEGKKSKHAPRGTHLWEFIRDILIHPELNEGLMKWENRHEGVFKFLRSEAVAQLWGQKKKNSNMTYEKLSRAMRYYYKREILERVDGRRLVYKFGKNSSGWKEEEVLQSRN
# Procedure, shortened: as §1
# CRX = CRX (Homo sapiens, UniProt O43186 1-299); conditions: protein: recombinant; tags: N-terminal GST; dsDNA, one strand shown
# Chain of CRX (O43186 whole entry): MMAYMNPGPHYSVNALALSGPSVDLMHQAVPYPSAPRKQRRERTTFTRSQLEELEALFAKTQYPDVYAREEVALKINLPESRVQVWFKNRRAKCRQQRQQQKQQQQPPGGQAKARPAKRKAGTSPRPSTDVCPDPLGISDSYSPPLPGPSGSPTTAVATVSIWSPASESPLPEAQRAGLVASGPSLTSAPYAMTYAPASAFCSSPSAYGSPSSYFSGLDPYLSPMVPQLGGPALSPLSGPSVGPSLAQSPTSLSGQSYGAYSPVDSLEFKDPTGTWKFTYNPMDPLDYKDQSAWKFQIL
# Procedure, shortened: as §1
# ETV1 = ETV1 (Homo sapiens, UniProt P50549 1-477); conditions: protein: recombinant; tags: N-terminal GST; dsDNA, one strand shown
# Chain of ETV1 (P50549 whole entry): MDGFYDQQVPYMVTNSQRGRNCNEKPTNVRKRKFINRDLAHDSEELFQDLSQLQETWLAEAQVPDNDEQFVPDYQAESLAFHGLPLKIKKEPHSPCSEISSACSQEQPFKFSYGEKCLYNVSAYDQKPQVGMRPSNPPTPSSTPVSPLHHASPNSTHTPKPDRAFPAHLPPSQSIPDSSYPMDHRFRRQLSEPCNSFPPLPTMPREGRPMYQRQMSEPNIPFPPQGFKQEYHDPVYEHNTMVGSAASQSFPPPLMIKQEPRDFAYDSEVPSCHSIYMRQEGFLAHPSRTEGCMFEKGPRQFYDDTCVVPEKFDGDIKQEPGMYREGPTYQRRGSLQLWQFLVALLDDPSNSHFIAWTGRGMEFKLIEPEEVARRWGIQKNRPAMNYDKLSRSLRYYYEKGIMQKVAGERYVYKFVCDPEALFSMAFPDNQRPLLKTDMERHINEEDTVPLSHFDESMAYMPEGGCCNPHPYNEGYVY
# Procedure, shortened: as §1
sequence,measurement,setting,value
GAACTC,binding signal,FLI1,"1.28 fold enrichment (6-mer frequency, TF over GST control)"
same,binding signal,ELK1,"1.22 fold enrichment (6-mer frequency, TF over GST control)"
same,binding signal,GABPA,"1.31 fold enrichment (6-mer frequency, TF over GST control)"
same,binding signal,ERG,"1.26 fold enrichment (6-mer frequency, TF over GST control)"
same,binding signal,ELF1,"1.29 fold enrichment (6-mer frequency, TF over GST control)"
same,binding signal,EHF,"1.28 fold enrichment (6-mer frequency, TF over GST control)"
same,binding signal,SPI1,"1.39 fold enrichment (6-mer frequency, TF over GST control)"
same,binding signal,SPIB,"1.28 fold enrichment (6-mer frequency, TF over GST control)"
same,binding signal,ELK3,"1.33 fold enrichment (6-mer frequency, TF over GST control)"
same,binding signal,FEV,"1.28 fold enrichment (6-mer frequency, TF over GST control)"
same,binding signal,ETV5,"1.29 fold enrichment (6-mer frequency, TF over GST control)"
same,binding signal,HSF1,"1.25 fold enrichment (6-mer frequency, TF over GST control)"
same,binding signal,SPIC,"1.32 fold enrichment (6-mer frequency, TF over GST control)"
same,binding signal,ELF4,"1.26 fold enrichment (6-mer frequency, TF over GST control)"
same,binding signal,ELK4,"1.14 fold enrichment (6-mer frequency, TF over GST control)"
same,binding signal,ETV2,"1.1 fold enrichment (6-mer frequency, TF over GST control)"
same,binding signal,ELF3,"1.29 fold enrichment (6-mer frequency, TF over GST control)"
same,binding signal,CRX,"1.02 fold enrichment (6-mer frequency, TF over GST control)"
same,binding signal,ETV1,"1.35 fold enrichment (6-mer frequency, TF over GST control)"
